Laboratory results reported in PubChem BioAssay (NCATS).
Inconclusive results are not listed. The source made the active and inactive calls. The call rests on the fitted dose curve; in most records, active means well fitted curve in the direction sought with a large enough effect; inconclusive means small, poorly fitted or top-dose-only effect, or another doubt; inactive means no such curve, though single readings can be large; an effect the other way counts as inactive or inconclusive.

Legend:
[1] = qHTS assay for measurement of the activity of small molecule inhibitors on Zika virus induced Caspase-3 activity in human iPSC derived neural progenitor cells (hNPCs) (AID 1224857); further: % of control where 0% means no effect; nearly all actives have a fitted effect of over 65% in size
Method in brief: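 Caspase-3/7 induction by a 6-hour ZIKV infection was quantified with a luminescent Caspase-Glo 3/7 reagent incubated 30 minutes at room temperature. Compounds were preincubated with hNPCs for 1 hour; inhibition was calculated against uninfected and infected control wells.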

[2] = qHTS assay for measurement of the activity of small molecule inhibitors on Zika virus induced Caspase-3 activity in human astrocytoma cells (AID 1224859);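 further: plate controls were ZIKV-infected untreated cells for no effect and uninfected cells for full effect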
Method in brief: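 In SNB-19 cells plated at 250 cells/well and grown 16-20 h, compounds were applied 1 h before ZIKV (2 FFU/cell). Six hours later caspase-3/7 luminescence was recorded.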

[3] = qHTS assay to identify small molecule inhibitors of chordoma cells - UCH-1 (AID 1259355); further: on the % scale 0 is the no-effect control and ±100 the full control effect; nearly all actives have a fitted effect of over 55% in size
Method in brief: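 A 48hr growth-inhibition format: each drug tested at 15 concentrations together with added auranofin, camptothecin, doxorubicin, rubitecan and topotecan, with cell viability quantified as CellTiter-Glo luminescence.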

[4] = qHTS assay to identify small molecule inhibitors of chordoma cells - UCH-2 (AID 1259356); further: series mostly up to about 46 µM; on the % scale 0 is the no-effect control and ±100 the full control effect

CC(=O)c1ccc2c(c1)N(CCCN(C)C)c1ccccc1S2
inactive: outcome [1] | outcome [2] | Potency [3] | outcome [4]

O=C1NC(=O)[C@@]2(CCOc3ccc(F)cc32)N1
inactive: outcome [1] | outcome [2] | Potency [3] | outcome [4]

CN1CCC[C@@H]1Cc1c[nH]c2ccc(CCS(=O)(=O)c3ccccc3)cc12
inactive: outcome [1] | outcome [2] | Potency [3] | outcome [4]

Cc1cc2c(cc1S(N)(=O)=O)S(=O)(=O)CCC2
inactive: outcome [1] | outcome [2] | Potency [3] | outcome [4]

CC1(C)CO[C@@H](CC(=O)O)CN1
inactive: outcome [1] | outcome [2] | Potency [3] | outcome [4]

COc1cc(C)c(Cc2cnc(N)nc2N)cc1OC
inactive: outcome [1] | outcome [2] | Potency [3] | outcome [4]

CC12CCC(CC1)C(C)(C)O2
inactive: outcome [1] | outcome [2] | Potency [3] | outcome [4]

O=C1OC(OC(=O)c2cccnc2Nc2cccc(C(F)(F)F)c2)c2ccccc21 (stereo not drawn)
inactive: outcome [1] | outcome [2] | Potency [3] | outcome [4]

CCC(=O)c1ccc(O)cc1
inactive: outcome [1] | outcome [2] | Potency [3] | outcome [4]

Cc1cccc(Nc2cc(Cl)nc(SCC(=O)O)n2)c1C
inactive: outcome [1] | outcome [2] | Potency [3] | outcome [4]

CCCCOc1cc(C(=O)OCCN(CC)CC)ccc1N
inactive: outcome [1] | outcome [2] | Potency [3] | outcome [4]

O=C(O)COc1nn(Cc2ccccc2)c2ccccc12
inactive: outcome [1] | outcome [2] | Potency [3] | outcome [4]

O=C(O)[C@@H]1CSCN1
inactive: outcome [1] | outcome [2] | Potency [3] | outcome [4]

[O-][n+]1cccc(CO)c1
inactive: outcome [1] | outcome [2] | Potency [3] | outcome [4]

CN1[C@@H]2CC(OC(=O)[C@H](CO)c3ccccc3)C[C@H]1[C@@H]1O[C@@H]12 (stereo partly drawn)
inactive: outcome [1] | outcome [2] | Potency [3] | outcome [4]

CCN(CC)CCNC(C(=O)OCCC(C)C)c1ccccc1 (stereo not drawn)
inactive: outcome [1] | outcome [2] | Potency [3] | outcome [4]

CC(=O)NC(Cc1ccccc1)C(=O)O (stereo not drawn)
inactive: outcome [1] | outcome [2] | Potency [3] | outcome [4]

CN(C)CCN(Cc1ccccc1)c1ccccn1
inactive: outcome [1] | outcome [2] | Potency [3] | outcome [4]

CC(=O)Nc1ccc(/C=N/NC(N)=S)cc1
inactive: outcome [1] | outcome [2] | Potency [3] | outcome [4]

CC(O)COc1ccccc1 (stereo not drawn)
inactive: outcome [1] | outcome [2] | Potency [3] | outcome [4]

O=C1Nc2ccc(Cl)cc2[C@@](C#CC2CC2)(C(F)(F)F)O1
inactive: outcome [1] | outcome [2] | Potency [3] | outcome [4]

CCCCN1CCCC[C@H]1C(=O)Nc1c(C)cccc1C
inactive: outcome [1] | outcome [2] | Potency [3] | outcome [4]

O=C1NS(=O)(=O)c2ccccc21
inactive: outcome [1] | outcome [2] | Potency [3] | outcome [4]

CCCCc1ncc(/C=C(\Cc2cccs2)C(=O)O)n1Cc1ccc(C(=O)O)cc1
inactive: outcome [1] | outcome [2] | Potency [3] | outcome [4]

C[C@@H]1CC[C@@]2(OC1)O[C@H]1C[C@H]3[C@@H]4CC[C@H]5C[C@@H](O)CC[C@]5(C)[C@H]4CC(=O)[C@]3(C)[C@H]1[C@@H]2C
inactive: activity change, negative = inhibition [1] 4.72% [at 4.53 µM] | activity change, negative = inhibition [2] -4.08% [at 4.53 µM] | Potency [3] | outcome [4]

NCCNCCNCCNCCN
inactive: activity change, negative = inhibition [1] -1.07% [at 9.06 µM] | activity change, negative = inhibition [2] 14.1% [at 9.06 µM] | Potency [3] | outcome [4]

CCCCCCCCCCCCCCCC(=O)NCCO
inactive: outcome [1] | outcome [2] | Potency [3] | outcome [4]
